From PubChem BioAssay come the findings set out here.

Values without a mark were called inactive. For part of these data: Entries with a potency or affinity are not part of this list. Active and inactive are the calls of the source. Unless noted, no rule for the calls is given here.

The nature of assay [1]: antimalarial activity against Dd2 strain (AID 2302;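 active = growth inhibition above 50% at the single 2 µM test dose, taken to imply half-maximal potency below 2 µM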;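 also: 0% = DMSO untreated growth and 100% = chloroquine plus artemisinin killed control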). As to conditions: P. falciparum Dd2 in RBCs, LDH growth readout, 72 h; at 2 µM; hits give high values.
A short description of assay [2]: human hepatoma cell viability loss – ATP luminescence, cytotoxicity control for P. falciparum antimalarial project, primary screen (AID 2303;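 active = inhibition above 50%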;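 also: 0% = DMSO wells and 100% = digitonin-killed cells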). As to conditions: HepG2 viability, 24-48 h, at 10 µM, hits give high values.
For assay [3], the target named is L-lactate dehydrogenase (Plasmodium falciparum (isolate CDC / Honduras)) (UniProt Q27743). The assay is described as follows: PfLDH activity inhibition – cell lysate, 3D7 strain, counter-screen for P. falciparum growth inhibition project (AID 2304).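 Also: 0% = vehicle and 100% = reference inhibitor.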 As to conditions: P. falciparum 3D7 crude extract, LDH APAD/NBT absorbance; at 2 µM; hits give high values.
L-lactate dehydrogenase (Plasmodium falciparum (isolate CDC / Honduras)), sequence (Q27743 whole entry, looked up): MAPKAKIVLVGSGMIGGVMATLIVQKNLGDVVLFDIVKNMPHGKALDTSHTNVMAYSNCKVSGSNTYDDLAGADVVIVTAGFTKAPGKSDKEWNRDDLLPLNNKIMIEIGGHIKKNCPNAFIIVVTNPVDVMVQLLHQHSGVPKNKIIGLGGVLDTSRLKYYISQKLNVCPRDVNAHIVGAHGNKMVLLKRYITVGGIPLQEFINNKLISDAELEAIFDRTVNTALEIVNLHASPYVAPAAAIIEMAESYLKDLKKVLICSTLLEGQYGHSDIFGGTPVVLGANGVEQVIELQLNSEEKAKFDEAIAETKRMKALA
The nature of assay [4]: inhibition of 3D7 malaria parasite growth – strain 3D7 (AID 2306).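 Also: 0% = DMSO wells and 100% = chloroquine plus artemisinin control wells.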 As to conditions: P. falciparum 3D7 erythrocytic growth, LDH absorbance, 72 h; at 2 µM; hits give high values.
The target of assay [5] is Calcium-dependent protein kinase 1 (Plasmodium falciparum (isolate 3D7)) (UniProt P62344). The experiment in a line: PfCDPK1 kinase inhibitors, biochemical, TCAMS library (AID 1159585; cut-off not given, nearly all actives have IC50 up to about 0.98 µM;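 also: inhibitors leave more ATP so luminescence rises with inhibition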). As to conditions: recombinant PfCDPK1, Kinase-Glo ATP depletion luminescence.
Calcium-dependent protein kinase 1 (Plasmodium falciparum (isolate 3D7)), sequence (P62344 whole entry, looked up): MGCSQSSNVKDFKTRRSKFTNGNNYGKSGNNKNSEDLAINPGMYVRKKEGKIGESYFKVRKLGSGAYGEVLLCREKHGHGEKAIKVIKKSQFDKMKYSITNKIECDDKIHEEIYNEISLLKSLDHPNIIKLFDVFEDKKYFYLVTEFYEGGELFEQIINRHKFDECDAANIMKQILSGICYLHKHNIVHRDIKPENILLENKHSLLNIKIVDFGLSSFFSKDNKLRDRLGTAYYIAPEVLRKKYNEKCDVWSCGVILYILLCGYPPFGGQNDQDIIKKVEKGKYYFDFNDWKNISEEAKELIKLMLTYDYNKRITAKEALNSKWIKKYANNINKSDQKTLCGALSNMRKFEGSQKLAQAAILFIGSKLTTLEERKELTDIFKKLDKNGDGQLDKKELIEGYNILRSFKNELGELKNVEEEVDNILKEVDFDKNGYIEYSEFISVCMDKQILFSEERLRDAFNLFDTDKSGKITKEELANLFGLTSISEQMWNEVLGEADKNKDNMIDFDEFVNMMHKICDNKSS
Assay [6] concerns the target Plasmodium falciparum protein kinase 6 (PK6, PF3D7_1337100) (UniProt Q8IDW1). The experiment in a line: PfPK6 kinase inhibitors, biochemical, TCAMS library (AID 1159586). As to conditions: recombinant PfPK6, Kinase-Glo ATP depletion luminescence.
Assay [7] addresses Protein kinase 7 (PK7), Plasmodium falciparum 3D7 (PF3D7_0213400) (UniProt Q7YTF7). The assay is described as follows: inhibition of Plasmodium PK7 catalytic activity – biochemical, TCAMS antimalarial set, Kinase-Glo luminescence (AID 1159587). As to conditions: recombinant PfPK7, Kinase-Glo ATP depletion luminescence.
Assay [8] concerns the target Calcium-dependent protein kinase 4 (Plasmodium falciparum (isolate 3D7)) (UniProt Q8IBS5). The assay is described as follows: PfCDPK4 kinase inhibitors, biochemical, TCAMS library (AID 1159588; cut-off not given, nearly all actives have IC50 up to about 0.91 µM). As to conditions: recombinant PfCDPK4, Kinase-Glo ATP depletion luminescence.

Protein kinase 7 (PK7), Plasmodium falciparum 3D7 (PF3D7_0213400), sequence (Q7YTF7 1-343): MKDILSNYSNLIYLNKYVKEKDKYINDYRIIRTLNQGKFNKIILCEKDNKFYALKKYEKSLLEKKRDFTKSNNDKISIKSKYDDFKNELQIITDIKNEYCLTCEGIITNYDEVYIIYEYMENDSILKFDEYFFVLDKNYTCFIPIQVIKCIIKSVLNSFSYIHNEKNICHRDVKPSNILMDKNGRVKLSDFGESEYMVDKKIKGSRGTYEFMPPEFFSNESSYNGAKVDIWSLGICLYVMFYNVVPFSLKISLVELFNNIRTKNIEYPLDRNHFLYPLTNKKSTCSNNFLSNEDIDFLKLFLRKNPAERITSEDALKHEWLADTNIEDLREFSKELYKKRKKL
Calcium-dependent protein kinase 4 (Plasmodium falciparum (isolate 3D7)), sequence (Q8IBS5 whole entry, looked up): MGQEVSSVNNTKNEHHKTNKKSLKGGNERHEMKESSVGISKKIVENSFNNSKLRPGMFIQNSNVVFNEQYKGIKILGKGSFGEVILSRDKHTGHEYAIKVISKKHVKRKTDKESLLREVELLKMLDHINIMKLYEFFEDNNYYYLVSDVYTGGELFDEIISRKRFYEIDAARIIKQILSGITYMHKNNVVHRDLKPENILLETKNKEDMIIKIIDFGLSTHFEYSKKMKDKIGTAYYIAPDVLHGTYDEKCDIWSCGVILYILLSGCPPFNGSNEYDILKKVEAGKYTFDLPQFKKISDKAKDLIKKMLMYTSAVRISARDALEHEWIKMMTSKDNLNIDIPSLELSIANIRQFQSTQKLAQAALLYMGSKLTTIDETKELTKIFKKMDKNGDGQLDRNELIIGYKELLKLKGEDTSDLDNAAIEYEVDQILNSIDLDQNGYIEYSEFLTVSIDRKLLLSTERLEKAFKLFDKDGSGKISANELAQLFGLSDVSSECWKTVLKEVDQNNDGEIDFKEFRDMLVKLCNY
Plasmodium falciparum protein kinase 6 (PK6, PF3D7_1337100), sequence (Q8IDW1 1-305): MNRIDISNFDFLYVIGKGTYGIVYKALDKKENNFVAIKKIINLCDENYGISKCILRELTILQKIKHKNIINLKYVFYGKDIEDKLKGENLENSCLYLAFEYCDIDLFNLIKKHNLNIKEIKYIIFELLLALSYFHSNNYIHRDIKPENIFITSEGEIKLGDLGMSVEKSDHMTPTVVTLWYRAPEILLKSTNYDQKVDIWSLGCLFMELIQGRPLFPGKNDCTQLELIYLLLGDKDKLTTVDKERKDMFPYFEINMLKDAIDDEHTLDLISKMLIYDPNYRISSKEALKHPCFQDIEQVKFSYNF

On to `c1cc(CNc2ncc(-c3ccsc3)c(-c3nccs3)n2)ccn1`, for which the values for the growth inhibition in assay [1] and in assay [4] were 81% (active) and 89% (active), respectively. Further, the results for the inhibition in assay [2] and in assay [3] were 18% and -7%, respectively. Further, the outcome in assay [5], in assay [6], in assay [7] and in assay [8] was inactive.
As to `c1ccc(-n2ncc(CNCc3ccc(-c4ccc(-c5nc6ccccc6[nH]5)s4)cc3)n2)cc1`, the values for the growth inhibition in assay [1] and in assay [4] were 46% and 93% (active), respectively. Further, the results for the inhibition in assay [2] and in assay [3] were 27% and 4%, respectively. Also, the result in assay [5], in assay [6], in assay [7] and in assay [8] was inactive.
In the case of `CCC(CC)NCc1c(O)ccc2c(CNC(CC)CC)c(O)ccc12`, the growth inhibition in assay [1] was 94% (active); in assay [4] it was 100% (active). In addition, the inhibition in assay [2] was 4%; in assay [3], 0%. Moreover, the result in assay [5], in assay [6], in assay [7] and in assay [8] was inactive.
As to `COc1cccc(C(C)(C)NC[C@@H](O)[C@H](Cc2ccccc2)NC(=O)c2cc(C3CCCC3)cc(N3CCCCS3(=O)=O)c2F)c1`, the growth inhibition in assay [1] and in assay [4] was 99% (active) in each case. Besides, the results for the inhibition in assay [2] and in assay [3] were 16% and 7%, respectively. In addition, the result in assay [5], in assay [6], in assay [7] and in assay [8] was inactive.
As for `O=C(c1cccc(-c2noc(C(F)(F)F)n2)c1)N1CCN(c2nsc3ccccc23)CC1`, the values for the growth inhibition in assay [1] and in assay [4] were 81% (active) and 90% (active), respectively. In addition, the inhibition is 18% in assay [2] and -2% in assay [3]. In addition, the result in assay [5], in assay [6], in assay [7] and in assay [8] was inactive.
On to `COc1cc(NC(=O)c2sc(-c3ccc(Cl)cc3)cc2Cl)ccc1OCCN1CCCC1`, for which the growth inhibition in assay [1] was 21%; in assay [4], 93% (active). In addition, the inhibition in assay [2] was 72% (active); in assay [3], 4%. The result in assay [5], in assay [6], in assay [7] and in assay [8] was inactive.
On to `COc1ccc2ncc(Cl)c(CCN3CC[C@@H](CNCc4cc5c(cn4)OCS5)C3)c2n1`, for which the figures for the growth inhibition in assay [1] and in assay [4] were 31% and 99% (active), respectively. Further, the results for the inhibition in assay [2] and in assay [3] were 22% and 3%, respectively. For the same compound, the result in assay [5], in assay [6], in assay [7] and in assay [8] was inactive.
On to `OCCC1CCN(Cc2ccc(-c3ccc(-c4nc5ccccc5[nH]4)cc3)cc2)CC1`, for which the growth inhibition in assay [1] was 98% (active); in assay [4], 99% (active). Further, the inhibition in assay [2] is 35%; in assay [3], 2%. Moreover, the outcome in assay [5], in assay [6], in assay [7] and in assay [8] was inactive.
As to `COc1nc(NCC(C)C)nc(Oc2ccc(=O)n(Cc3ccccc3)n2)n1`, the figures for the growth inhibition in assay [1] and in assay [4] were 93% (active) and 97% (active), respectively. Moreover, the results for the inhibition in assay [2] and in assay [3] were 1% and 5%, respectively. For the same compound, the result in assay [5], in assay [6], in assay [7] and in assay [8] was inactive.
Take `COc1cccc(-c2c(C#N)c(N)nc3c2c(C)nn3-c2ccccc2)c1O`: the growth inhibition in assay [1] and in assay [4] was 100% (active) throughout. Further, the inhibition was 4% in assay [2] and 7% in assay [3]. In addition, the result in assay [5], in assay [6], in assay [7] and in assay [8] was inactive.
With `CN1CCC[C@@H](Oc2cc3c(cc2Br)CCN3C(=O)Nc2ccc(-c3ccncc3)c(Cl)c2)C1`, the growth inhibition in assay [1] was 64% (active); in assay [4] it was 99% (active). Moreover, the inhibition was 26% in assay [2] and -7% in assay [3]. For the same compound, the result in assay [5], in assay [6], in assay [7] and in assay [8] was inactive.
For `CCOC(=O)C(NC(=O)c1ccc([N+](=O)[O-])o1)C(C)C` (stereo not drawn), the growth inhibition was 8% in assay [1] and 87% (active) in assay [4]. In addition, the inhibition was -3% in assay [2] and 0% in assay [3]. The result in assay [5], in assay [6], in assay [7] and in assay [8] was inactive.
For the compound `COc1cccc(CN2CCCN(Cc3cccc(NC(=O)c4ccc(Cl)c(Cl)c4)c3)CC2)c1`, the growth inhibition in assay [1] was 11%; in assay [4], 89% (active). The inhibition in assay [2] was 26%; in assay [3] it was 0%. Besides, the outcome in assay [5], in assay [6], in assay [7] and in assay [8] was inactive.
Take `NC(=O)CNC(=O)CCCN=C(N)N`: the growth inhibition was -2% in assay [1] and 101% (active) in assay [4]. Also, the results for the inhibition in assay [2] and in assay [3] were 20% and 5%, respectively. For the same compound, the result in assay [5], in assay [6], in assay [7] and in assay [8] was inactive.
Turning to `O=C(NC(=S)Nc1cc(C(F)(F)F)cc(C(F)(F)F)c1)c1ccc(Cl)cc1`, the growth inhibition in assay [1] was 99% (active); in assay [4], 96% (active). For the same compound, the inhibition was 31% in assay [2] and 0% in assay [3]. Further, the outcome in assay [5], in assay [6], in assay [7] and in assay [8] was inactive.
Regarding `C#CCN(Cc1ccc2nc(N)[nH]c(=O)c2c1)c1ccc(C(=O)N[C@@H](CCC(=O)O)C(=O)O)cc1`, the growth inhibition in assay [1] was 96% (active); in assay [4], 95% (active). The results for the inhibition in assay [2] and in assay [3] were 45% and 3%, respectively. Further, the result in assay [5], in assay [6], in assay [7] and in assay [8] was inactive.
As to `Clc1cccc(CNc2nc(NCCc3cnc[nH]3)nc(NC3CCCCC3)n2)c1`, the growth inhibition in assay [1] was 0%; in assay [4], 98% (active). For the same compound, the inhibition in assay [2] was 17%; in assay [3], 5%. For the same compound, the outcome in assay [5], in assay [6], in assay [7] and in assay [8] was inactive.
Consider `Cc1ccccc1Nc1nc(NCc2ccccc2)nc2ccccc12`, for which the growth inhibition is 35% in assay [1] and 88% (active) in assay [4]. Also, the inhibition was 39% in assay [2] and -3% in assay [3]. For the same compound, the result in assay [5], in assay [6], in assay [7] and in assay [8] was inactive.
Regarding `Cc1cccnc1Nc1nc(-c2ccccn2)cs1`, the growth inhibition is 99% (active) in assay [1] and 96% (active) in assay [4]. The results for the inhibition in assay [2] and in assay [3] were 60% (active) and -1%, respectively. Further, the result in assay [5], in assay [6], in assay [7] and in assay [8] was inactive.
Regarding `COc1ccc(Nc2nc(NCc3ccco3)c3ccccc3n2)cc1`, the growth inhibition in assay [1] is 76% (active); in assay [4] it was 99% (active). Besides, the inhibition in assay [2] is 38%; in assay [3] it was -4%. In addition, the result in assay [5], in assay [6], in assay [7] and in assay [8] was inactive.
On to `O=C(NCCCCCN1CCC(c2c[nH]c3ccccc23)CC1)Nc1ccc(I)c(Cl)c1`, for which the growth inhibition in assay [1] is 5%; in assay [4] it was 99% (active). In addition, the inhibition was 88% (active) in assay [2] and 3% in assay [3]. The outcome in assay [5], in assay [6], in assay [7] and in assay [8] was inactive.
